Assay outcomes: PubChem BioAssay, Broad Institute
In the library only some 3.4% were active in any assay of this set; here they are far more common.
HSF-1 act = increases HSF-1 driven luciferase reporter signal; NIH3T3-HGL HSF-1 luciferase reporter, MG132, 8 h; 100% = twice DMSO control signal; activation, % at 9 µM; hit rate 1.7% among 300,000; AID 504408;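 active means mean replicate activation of at least 50% with a set share of replicates each reaching 50%; inconclusive means only one of those two conditions met; inactive means mean below 50% and too few replicates reaching it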;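 further: 0% = median of the neutral control wells and 100% = twice that signal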
Vif imaging = HIV Vif inhibition | HEK293T cells, Vif self-association by quenched fluorescence, imaging, 24 h | inhibition, % at 7.49 µM | hit rate 0.35% among 340,000; in the data active means inhibition above about 50%, passing the limit was not always enough; inconclusive means no clear call, values can overlap the other calls; inactive means below about 31%
HSF1 inhib = HSF1 inhibition; NIH3T3-HGL HSE-luciferase, MG132-induced, luminescence 8 h; stronger effect = lower value; activity change, negative = inhibition, % at 7.5 µM (by protocol); hit rate 0.77% among 300,000;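 active means more than half of replicate wells show activity change below -50%, luminescence cut by over half; inconclusive means some wells, but at most half, below -50%; inactive means no replicate well below -50%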;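 further: luciferase reports HSF-1 transcriptional activity via heat shock element; 0% = median of DMSO wells and -100% = zero luminescence signal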
esBAF inh = SWI/SNF esBAF complex inhibition. reporter increase, % at 12.5 µM. hit rate 2% among 350,000. mouse ES cells, Bmi1-luciferase knock-in reporter, 24 h; 100% = twice the neutral-well signal. AID 602393; in the data active means activation above about 40%; inconclusive means no clear call, values can overlap the other calls;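 further: 0% = median of the plate's neutral control wells and 100% = double that signal; a rise in the Bmi1 reporter signal indicates esBAF inhibition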
Starred values were filed as active, the others as inactive.

`O=C(COc1ccc(Cl)cc1Cl)N1CCCN(C(=O)COc2ccc(Cl)cc2Cl)CC1` gave HSF-1 act 24, Vif imaging -7, HSF1 inhib 8 and esBAF inh 0.
`COC(=O)c1ccc(-n2c(C)cc(C(=O)CSc3ccc(NC(C)=O)cc3)c2C)cc1` gave HSF-1 act -1, Vif imaging -4 and HSF1 inhib 0.
Cc1ccc(O)c(CNc2ccccn2)c1 was read as HSF-1 act 43, Vif imaging 11, HSF1 inhib 34 and esBAF inh 64*.
Screening COC(=O)c1ccc2[nH]c(C)cc(=O)c2c1 returned HSF-1 act -15, Vif imaging -4, HSF1 inhib -6 and esBAF inh 3.
`S=C1NC2=C(CCC/C2=C\c2ccccc2)C(c2ccccc2)N1` (configuration not stated) gave HSF-1 act 11, Vif imaging -6 and HSF1 inhib 8.
`COc1ccc(NC(=O)c2ccc(-c3ccc(C(C)=O)cc3)o2)cn1` gave Vif imaging 0 and esBAF inh 45*.
`O=C(C[C@@H]1C=C[C@H](NC(=O)Nc2ccccc2)[C@@H](CO)O1)NCc1ccccn1` gave esBAF inh -4.
`O=Cc1cccc(OC(=O)/C=C/c2ccco2)c1` gave HSF-1 act 35, Vif imaging -5, HSF1 inhib 21 and esBAF inh 48*.
`Cn1nccc1-c1ccc(C(=O)NCc2ccc(Cl)cc2)c2occc12` gave Vif imaging -9 and esBAF inh 80*.
CCc1cc2cc(C(=O)Nc3ccccc3F)sc2s1 was read as HSF-1 act 57*, Vif imaging -8, HSF1 inhib 36 and esBAF inh 18.
For CN1C(=O)c2cc(NC(=O)Cc3cccs3)ccc2OC[C@@H]2O[C@H](CC(=O)N[C@@H]3CCN(Cc4ccccc4)C3)CC[C@@H]21 the results were esBAF inh -2.
`Clc1ccc(/C=N/NC(=Nc2ccccc2)c2ccccn2)c(Cl)c1` gave HSF-1 act 46, Vif imaging 3, HSF1 inhib 23 and esBAF inh -13.
`O=C(Nc1cccc(Cl)c1)c1ccccc1` gave Vif imaging -5 and esBAF inh 42*.
CCC(=O)N1C[C@H](C)[C@@H](OC)CN(C)C(=O)c2ccc(NC(=O)Nc3cccc(F)c3)cc2OC[C@H]1C was read as esBAF inh 9.
`CO[C@H]1CN(C)C(=O)c2cc(NC(=O)NC(C)C)ccc2OC[C@H](C)N(Cc2ccc(-c3ccccn3)cc2)C[C@@H]1C` gave esBAF inh 142*.
`Cc1ccc(N(C(=O)c2csnn2)C(C(=O)NC2CCCC2)c2ccccn2)cc1` (configuration not stated) gave HSF-1 act 22, Vif imaging 56*, HSF1 inhib 7 and esBAF inh 2.
Screening C[C@@H]1CN([C@H](C)CO)C(=O)c2cc(NC(=O)Nc3ccc4c(c3)OCO4)ccc2O[C@@H](C)CCCCO[C@H]1CN(C)Cc1ccc(Cl)c(Cl)c1 returned esBAF inh 3.
C[C@@H]1CN([C@H](C)CO)C(=O)c2cc(C#CC3CCCCC3)cnc2O[C@H]1CN(C)C(=O)NC1CCCC1 was read as esBAF inh -14.
CO[C@@H]1CN(C)C(=O)c2ccc(NC(=O)Nc3ccc4c(c3)OCO4)cc2OC[C@@H](C)NC[C@@H]1C was read as esBAF inh 87*.
For C[C@@H]1CCCCO[C@@H](CN(C)CC2CCCCC2)[C@H](C)CN([C@H](C)CO)C(=O)c2cc(NC(=O)c3ccncc3)ccc2O1 the results were esBAF inh 6.
Screening c1ccc2c(c1)OCC(c1csc3ncnc(N4CCCCC4)c13)O2 (configuration not stated) returned HSF-1 act 11, Vif imaging -16, HSF1 inhib -7 and esBAF inh -5.
Cc1ccc(-c2nc(-c3ccccn3)no2)cc1 was read as HSF-1 act -80, Vif imaging -18, HSF1 inhib -78* and esBAF inh -83.
CC1CCN(c2ccc3c(c2)S(=O)(=O)c2ccccc2C3=O)CC1 was read as HSF-1 act 29, Vif imaging 6, HSF1 inhib 22 and esBAF inh 53*.
Screening Cc1ccc(NC(=O)O/N=C/c2c(C)nn(C(C)(C)C)c2C)cc1Cl returned HSF-1 act -94, Vif imaging 3 and HSF1 inhib -93*.
`COc1ccccc1S(=O)(=O)N[C@H]1CC[C@@H](CCn2cc(C3CC3)nn2)O[C@H]1CO` gave esBAF inh 0.
Screening NC(=O)c1ccccc1NC(=O)/C=C/c1cccc(Cl)c1 returned HSF-1 act -2, Vif imaging 13, HSF1 inhib 7 and esBAF inh 76*.
Screening C[C@H]1CN([C@@H](C)CO)C(=O)c2cc(NC(=O)C3CC3)ccc2O[C@H]1CN(C)Cc1ccc(Cl)c(Cl)c1 returned esBAF inh 2.
`Cc1c(C(=O)OCC(=O)NCc2ccc3c(c2)OCO3)cccc1[N+](=O)[O-]` gave HSF-1 act 60*, Vif imaging 16, HSF1 inhib 15 and esBAF inh -4.
Screening O=C(O)/C=C/c1ccc(Oc2ncccn2)cc1 returned HSF-1 act 0, Vif imaging -10, HSF1 inhib 1 and esBAF inh 0.
Nc1c2c(nc3ccccc13)N(c1ccccc1)CC2 was read as HSF-1 act -61, Vif imaging 1, HSF1 inhib -53* and esBAF inh 12.
`CC(=O)Nc1ccc(OC(=O)Oc2ccc(NC(C)=O)cc2)cc1` gave HSF-1 act -4, Vif imaging -2, HSF1 inhib -3 and esBAF inh -3.
For CCOC(=O)c1sc2nc(-c3cccnc3)ccc2c1N the results were HSF-1 act 75*, Vif imaging -10 and HSF1 inhib 36.
For Cc1csc(N(C(=O)c2ccccc2F)c2ccccc2)n1 the results were HSF-1 act 7, Vif imaging -2 and HSF1 inhib 0.
Screening O=C(NCC1CCCO1)c1ccc(/C=N/O)nc1 (configuration not stated) returned HSF-1 act -1, Vif imaging 11, HSF1 inhib 1 and esBAF inh 1.
COc1ccccc1S(=O)(=O)N[C@H]1CC[C@H](CCNC(=O)C2CC2)O[C@@H]1CO was read as esBAF inh 1.
Screening Cc1ccc2c3c1C1(C(=O)N3C(C)(C)CC2C)C(C#N)=C(N)Oc2cc(O)ccc21 (configuration not stated) returned HSF-1 act -12, Vif imaging 3 and HSF1 inhib 7.
O=c1c2ccccc2oc2cc(NCCCN3CCOCC3)ccc12 was read as HSF-1 act -46, Vif imaging 1, HSF1 inhib -27 and esBAF inh 43*.
Brc1ccc(-c2nnc(-c3ccccc3)c(N3CCSCC3)n2)cc1 was read as HSF-1 act 126*, Vif imaging 13, HSF1 inhib 78 and esBAF inh 34.
`COc1cc(NC(=O)c2cc3cccc(OC)c3o2)cc(C(=O)Nc2cccc(C(F)(F)F)c2)c1` gave HSF-1 act -74, Vif imaging 7, HSF1 inhib -67* and esBAF inh 3.
